Assay outcomes: PubChem, National Center for Advancing Translational Sciences (NCATS)
Shown are actives, neighbours in structure and some others; about 0.49% of the full set was active somewhere.
Vif-APOBEC3F blk: blocks the Vif interaction with APOBEC3F; HeLa A3F-eYFP + Vif (tagged APOBEC3F with the HIV-1 protein that degrades it), YFP fluorescence increase; Potency, µM (top dose mostly 46.1 µM), without a hit: at the top dose activity, negative = active; 0.2% of 390,000 active; AID 602313; further: potency means the concentration at half of the fitted maximal effect; % of control where 0% means no effect; nearly all actives have a fitted effect of over 65% in size
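HeLa cells stably expressing Vif plus C-terminally eYFP-tagged A3F were seeded, incubated overnight at 37 deg C, dosed with compound, incubated overnight again at 37 deg C. Yellow fluorescence (Ex 488/Em 500-530) reported blocked Vif-mediated A3F-eYFP degradation.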
mIDH1 inhibitor: human IDH1 R132H inhibition. O75874. IDH1-R132H enzyme, NADPH consumption, diaphorase/resazurin fluorescence. Potency, µM (doses to about 76.6 µM), inactives show at the top dose activity change, negative = inhibition, usual class: inhibitors. 0.093% of 390,000 active. AID 602179; further: potency means the concentration at half of the fitted maximal effect; on the % scale 0 is the no-effect control and ±100 the full control effect; nearly all actives have a fitted effect of over 65% in size
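IDH1-R132H (0.5 ug/mL) preincubated 30 min with compound, then NADPH (0.016 mM) and alpha-KG (2 mM) added; 80 min at RT, pH 7.5. Remaining NADPH coupled via diaphorase/resazurin to fluorescence (540/590 nm); concentration-response curves normalized to no-enzyme control.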
Pin1 inh: human Pin1 inhibition; Q13526; 0.009% of 390,000 active; Potency, µM (doses to about 115 µM), without a hit: top-dose activity, negative = inhibition, actives largely listed as inhibitors; Pin1 FP peptide displacement, HiFluor488, 10 min; active means well fitted inhibition curve with a large enough effect in the polarisation, with a control signal flat, not every such curve was filed as active; inconclusive means small, poorly fitted or top-dose-only effect, or effect the other way, or a change in a side signal; inactive means no such curve, though single readings can be large or run the other way; the % refers to the polarisation; further: potency means the concentration at half of the fitted maximal effect; on the % scale 0 is the no-effect control and ±100 the full control effect
Tb PGK inh: T. brucei PGK inhibition; PGK/GAPDH coupled, Kinase-Glo luminescence, 60 min; 0.043% of 380,000 active; Potency, µM (titrated, usually from 57.5 µM), without a hit: at the highest dose activity change, negative = inhibition, usual class: inhibitors; further: potency means the concentration at half of the fitted maximal effect; on the % scale 0 is the no-effect control and ±100 the full control effect; nearly all actives have a fitted effect of over 60% in size
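Recombinant glycosomal PGK reaction used 1,3-bisphosphoglycerate generated in-well by GAPDH (100nM final) in 100mM TEA pH 7.6, 5mM MgCl2, 0.01% Tween-20. After 60 minutes at room temperature, ATP was read by Kinase-Glo Plus luminescence end-point.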
LDHA inh: blocks human lactate dehydrogenase A. P00338. purified LDHA, NADH/diaphorase-resazurin fluorescence; active compounds read low. activity change, % (values are at about 110 or 230 µM). 0.15% of 480,000 active. AID 1347041; in the data active means activity change below about -30%; inconclusive means mostly about -25% to -30%;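 further: plate controls were DMSO wells for no effect and wells without enzyme for full effect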
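Remaining NADH was detected by diaphorase (0.133 mg/mL) converting 37 µM resazurin to fluorescent resorufin, read at 0 and 20 minutes. The preceding 5-minute room-temperature reaction used 2 nM LDHA, 0.2 mM sodium pyruvate and 0.06 mM NADH at pH 7.4.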
Vif-A3G inh: inhibitors of Vif-APOBEC3G interaction | HeLa A3G-eYFP + Vif (tagged APOBEC3G with the HIV-1 protein that degrades it), YFP fluorescence, overnight | Potency, µM (highest dose often 46.1 µM), for inactives: top-dose activity, negative = active, actives largely listed as inhibitors | 0.076% of 410,000 active | AID 602310; further: potency means the concentration at half of the fitted maximal effect; on the % scale 0 is the no-effect control and ±100 the full control effect; nearly all actives have a fitted effect of over 60% in size
Target sequence (Q9HC16 whole entry, looked up): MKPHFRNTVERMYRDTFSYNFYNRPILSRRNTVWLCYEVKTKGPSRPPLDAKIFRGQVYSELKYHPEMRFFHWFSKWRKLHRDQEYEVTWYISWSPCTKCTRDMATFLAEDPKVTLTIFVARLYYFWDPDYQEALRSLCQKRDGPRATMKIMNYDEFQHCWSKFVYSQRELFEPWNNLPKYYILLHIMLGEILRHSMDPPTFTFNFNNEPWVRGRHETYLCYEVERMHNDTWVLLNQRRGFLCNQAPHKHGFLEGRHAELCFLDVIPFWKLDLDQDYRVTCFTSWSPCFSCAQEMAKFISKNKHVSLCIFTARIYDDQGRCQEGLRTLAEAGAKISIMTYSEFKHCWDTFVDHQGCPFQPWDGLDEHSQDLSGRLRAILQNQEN
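HeLa cells stably expressing Vif and C-terminally eYFP-tagged A3G, seeded overnight at 37 deg C, then exposed to compound by pintool overnight at 37 deg C. Rise in yellow fluorescence (Ex 488/Em 500-530, Acumen) marks blocked Vif-driven A3G degradation.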
Resorufin autofl: counter-screen for mutant IDH1 inhibitors: fluorescence interference | shares compounds with mIDH1 inhibitor | Resorufin detection reagent fluorescence interference, cell-free | inhibition of signal, % at 51.2 µM | 750 tested, under 10 active | AID 623980;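 further: 0% = wells with normal resorufin and full inhibition = wells lacking resorufin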
IDH1 WT: selectivity of mutant IDH1 inhibitors: human wild-type IDH1. AID 623995. shares compounds with mIDH1 inhibitor. 9% of 750 active. Potency, µM (series often up to 115 µM), for inactives: top-dose activity change, negative = inhibition, most hits filed as inhibitors. WT IDH1 enzyme, NADPH diaphorase/resazurin fluorescence;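 further: potency means the concentration at half of the fitted maximal effect; 0% = full WT IDH1 enzyme control and full inhibition = no enzyme wells; nearly all actives have a fitted effect of over 55% in size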
Target sequence (O75874 whole entry, looked up): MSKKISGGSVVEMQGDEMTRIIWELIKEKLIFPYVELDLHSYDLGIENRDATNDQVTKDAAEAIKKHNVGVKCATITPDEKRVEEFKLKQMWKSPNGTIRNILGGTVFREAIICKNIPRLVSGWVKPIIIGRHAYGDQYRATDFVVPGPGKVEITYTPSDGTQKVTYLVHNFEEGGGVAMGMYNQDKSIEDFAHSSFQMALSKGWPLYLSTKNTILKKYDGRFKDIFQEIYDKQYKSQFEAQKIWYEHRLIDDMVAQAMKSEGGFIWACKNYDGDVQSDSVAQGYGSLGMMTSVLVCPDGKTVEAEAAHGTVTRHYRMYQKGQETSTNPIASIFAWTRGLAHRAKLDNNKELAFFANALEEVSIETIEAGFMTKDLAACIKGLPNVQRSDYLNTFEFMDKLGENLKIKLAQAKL
IDH1 R132H conf: mutant IDH1 (human) inhibition, confirmed; shares compounds with mIDH1 inhibitor; IDH1 R132H enzyme, NADPH diaphorase/resazurin fluorescence; Potency, µM (titrated, usually from 76.6 µM), inactives show top-dose activity change, negative = inhibition, hits mostly inhibitors; 83% of 750 active; AID 624002; further: potency means the concentration at half of the fitted maximal effect; nearly all actives have a fitted effect of over 50% in size
* = called active by the depositor. Unless noted, the call rests on the fitted dose curve; in most records, active means well fitted curve in the direction sought with a large enough effect; inconclusive means small, poorly fitted or top-dose-only effect, or another doubt; inactive means no such curve, though single readings can be large; an effect the other way counts as inactive or inconclusive.

What do the screens show for `CC(C)C[C@H]1CN([C@@H](Cc2ccc(O)cc2)CN2CCC[C@@H]2CN2C(=O)C(=O)NC[C@@H]2Cc2ccccc2)C(=O)C(=O)N1CC1CCCCC1`?
Vif-APOBEC3F blk: -1.7%; mIDH1 inhibitor: 44.7µM*; Pin1 inh: -10.5%; Tb PGK inh: inactive; LDHA inh: -6.7; Vif-A3G inh: 2.8%; Resorufin autofl: -4.3; IDH1 WT: -2.6%; IDH1 R132H conf: 14.1µM*

What do the screens show for `CC(C)c1ccc(NC2CCCN(C(=O)c3ccc(N4CCOCC4)cc3)C2)cc1` (configuration not stated)?
Vif-APOBEC3F blk: -19.6%; mIDH1 inhibitor: 44.7µM*; Pin1 inh: 0.4%; Tb PGK inh: -9.4%; LDHA inh: 7.4; Vif-A3G inh: 1.8%; Resorufin autofl: -9.4; IDH1 WT: -3.7%; IDH1 R132H conf: 20µM*

How did Cc1ccc(/C=N/NS(=O)(=O)c2ccc(C)c([N+](=O)[O-])c2)s1 do in these assays?
LDHA inh: -1.5

What do the screens show for `O=C(NC1CCCCC1)c1cccc2c1C(=O)c1ccc(-c3ccc(OC(F)(F)F)cc3)cc1S2(=O)=O`?
Vif-APOBEC3F blk: -1.0%; mIDH1 inhibitor: -1.9%; Pin1 inh: -4.4%; Tb PGK inh: 3.5%; LDHA inh: -9.0; Vif-A3G inh: 0.3%

Results for N#Cc1cccc(NC(=O)c2cc(Cl)cc(Cl)c2)c1 ?
LDHA inh: 0.7

Results for COc1cc2ncc(C(=O)c3ccc(C)cc3)c(N3CCCCC3)c2cc1OC ?
Vif-APOBEC3F blk: 7.3%; mIDH1 inhibitor: inconclusive; Pin1 inh: 29.6%; Tb PGK inh: -4.7%; LDHA inh: 1.0; Vif-A3G inh: 7.8%; Resorufin autofl: -7.6; IDH1 WT: -10.6%; IDH1 R132H conf: 14.1µM*

How did CCOc1cccc(C2c3c(-c4cc(C)ccc4O)n[nH]c3C(=O)N2Cc2ccco2)c1 (configuration not stated) do in these assays?
Vif-APOBEC3F blk: 5.0%; mIDH1 inhibitor: 31.6µM*; Pin1 inh: inconclusive; Tb PGK inh: -4.5%; LDHA inh: 9.8; Vif-A3G inh: -19.5%; Resorufin autofl: 1.0; IDH1 WT: -1.6%; IDH1 R132H conf: 11.2µM*

What do the screens show for `COc1cc(C2c3c(-c4ccccc4O)n[nH]c3C(=O)N2CCO)ccc1OCC(C)C` (configuration not stated)?
Vif-APOBEC3F blk: -2.8%; mIDH1 inhibitor: -26.6%; Pin1 inh: 4.2%; Tb PGK inh: -11.2%; LDHA inh: -1.0; Vif-A3G inh: -3.9%

What do the screens show for `NC(=S)N/N=C/C(Cl)=C/c1ccc([N+](=O)[O-])cc1`?
LDHA inh: 1.8

How did COc1ccc(C(=O)NC2Cc3ccccc3C2)cc1 do in these assays?
LDHA inh: 1.6

What do the screens show for `Cc1ccccc1-n1c(C)c(C)c2c1ncn1nc(-c3cccnc3)nc21`?
LDHA inh: 9.1

How did Cc1cc(Br)ccc1SCC(=O)OCC(O)=C(C#N)c1nc2ccccc2[nH]1 do in these assays?
Vif-APOBEC3F blk: -14.9%; mIDH1 inhibitor: -1.8%; Pin1 inh: inconclusive; Tb PGK inh: inactive; LDHA inh: -4.2; Vif-A3G inh: 0.6%

How did Cc1ccc(O)c(-c2n[nH]c3c2C(c2ccccc2F)N(Cc2ccco2)C3=O)c1 (configuration not stated) do in these assays?
Vif-APOBEC3F blk: -2.8%; mIDH1 inhibitor: inconclusive; Pin1 inh: 1.7%; Tb PGK inh: -9.0%; LDHA inh: 1.5; Vif-A3G inh: -14.1%; Resorufin autofl: -10.1; IDH1 WT: -20.9%; IDH1 R132H conf: 25.1µM*

Results for Cc1csc(NC(=O)CCCC(=O)O)c1-c1nc2ccccc2s1 ?
Vif-APOBEC3F blk: -29.5%; mIDH1 inhibitor: inconclusive; Pin1 inh: 2.7%; Tb PGK inh: 0.3%; LDHA inh: -2.1; Vif-A3G inh: -10.7%; Resorufin autofl: -1.9; IDH1 WT: 8.0%; IDH1 R132H conf: 25.1µM*

How did O=P(CCCCCCCCCP(=O)(c1ccccc1)c1ccccc1)(c1ccccc1)c1ccccc1 do in these assays?
Vif-APOBEC3F blk: inconclusive; mIDH1 inhibitor: 32.9µM*; Pin1 inh: 0.2%; Tb PGK inh: -1.9%; LDHA inh: -2.3; Vif-A3G inh: -14.3%; Resorufin autofl: -9.0; IDH1 WT: 1.3%; IDH1 R132H conf: 22.4µM*

How did CCOC(=O)N1CCN(C(=O)CN(c2cc(C)ccc2OC)S(C)(=O)=O)CC1 do in these assays?
LDHA inh: -3.6

Results for CC(C)c1ccc(NC(=O)C(c2ccccc2)N(Cc2ccco2)C(=O)CC2NC(=O)NC2=O)cc1 (configuration not stated) ?
Vif-APOBEC3F blk: -3.9%; mIDH1 inhibitor: inconclusive; Pin1 inh: 4.8%; Tb PGK inh: 9.6%; LDHA inh: -7.6; Vif-A3G inh: 1.5%; Resorufin autofl: -3.9; IDH1 WT: 4.9%; IDH1 R132H conf: inconclusive

What do the screens show for `COCCN1CN=C(Nc2nc(C)c3ccccc3n2)NC1`?
LDHA inh: 1.5
